Results filed as inconclusive are left out. Entries that show only a call come without a potency. Active and inactive are the calls of the source. Calls follow the shape of the dose curve; as a rule, active = well fitted inhibition curve with a large enough effect; inconclusive = small, poorly fitted or top-dose-only effect; inactive = no such curve, though single readings can be large or run the other way.
Potency is read from the fitted curve at half-maximal effect.

N-terminal Xaa-Pro-Lys N-methyltransferase 1 (Homo sapiens), sequence (Q9BV86 whole entry, looked up): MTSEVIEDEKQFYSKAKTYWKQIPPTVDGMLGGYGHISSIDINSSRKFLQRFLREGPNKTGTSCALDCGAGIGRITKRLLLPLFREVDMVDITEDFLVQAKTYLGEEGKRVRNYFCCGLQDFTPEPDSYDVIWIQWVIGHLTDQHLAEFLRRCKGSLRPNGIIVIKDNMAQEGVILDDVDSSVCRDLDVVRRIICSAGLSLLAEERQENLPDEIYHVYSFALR

The target of the test is N-terminal Xaa-Pro-Lys N-methyltransferase 1 (Homo sapiens) (UniProt Q9BV86). The test is described as follows: qHTS Assay for Inhibitors of N-terminal methyltransferase 1 (NTMT1): MTaseGlo Confirmatory Screen, Round 2. The settings on record: NTMT1 enzyme, MTase-Glo SAH luminescence; series mostly up to 57.4 µM. An excerpt:
Assay Submitter (PI): Rong Huang Ph.D, Purdue University, West Lafayette, IN 47907
The N-terminal methytransferase 1 is the first methyltransferase that methylates protein alpha-N-amines and plays an important role in regulating cell mitosis, chromatin interactions and DNA repair. It is observed to be over-expressed in various cancer patient tissues like malignant melanoma and colorectal cancer tissues. Knockdown of NTMT1 in cancer cells causes cell mitotic defects and enhances sensitivity to DNA damaging chemotherapeutics. […] These critical cellular processes in which NTMT1 is implicated, coupled with emerging links to cellular dysfunction, strengthen the inference that NTMT1 is a compelling novel anticancer target. Progress have been made in understanding the molecular properties of NTMT1 and the biological consequences of protein alpha-N-terminal methylation, but there are no specific small molecule probes available for NTMT1 to fully characterize its MTase activity. To address this unmet need, a panel of assay is created and established to enable quantitative high-throughput screening (qHTS) for novel, potent, and selective small molecule NTMT1 inhibitors. Two orthogonal qHTS that use different reagents (ThioGlo vs. MTaseGlo) are developed for primary robotic screening against the NCATS chemical library of more than 400,000 small molecules. Identified inhibitors are reacquired, validated, and further characterized.
MTaseGlo Assay is a luminescence screen that measure the activity of methyltransferases based on the reaction product S-adenosyl homocysteine (SAH). The substrate SAM is converted to SAH upon enzyme activation. MTase-Glo reagent and detection solution convert SAH to ATP and measure the light from the luciferase reaction.
Early Translation Branch (ETB)
National Center for Advancing Translational Sciences (NCATS)
National Institute of Health (NIH)
NTMT1 enzyme, substrate SPKRIA, control peptide RCC1-6 is provided by the Huang laboratory.
In brief, 3 µL of enzyme mixture (final concentrations of 125 nM and 100 µM for NTMT1 and SAM, respectively) into all wells of a 1,536-well solid-bottom white plate (Greiner Bio One, Monroe, NC). 23 nL of DMSO or Ac-RCC1-10 (final concentration range 234 nM to 143 microM) was transferred via Wako Pin-tool (Wako Automation, Richmond, VA) and incubated (RT) for ~15 minutes. Next, 1 µL of substrate (final concentration 1 µM) or buffer was dispensed, and the reaction proceeded for 30 minutes (RT, protected from light) followed by a 1 microL addition of [5X] MTase-Glo Reagent(R). Samples were incubated (RT, protected from light) for 30 minutes to allow for SAH to be converted to ADP, followed by a 5 microL addition of [1X] MTase-Glo Detection Solution(R) to allow for ADP to be converted to ATP, which was then detected with a luciferase reaction. Samples were centrifuged for 15 seconds at 1,000 RPM's, followed by a RT incubation for 30 minutes. Plates were then read using Luminescence optics on a ViewLux detector. Data were normalized to no-enzyme (0% activity) and no-inhibitor (DMSO; 100%) controls, and the resulting percent inhibition data were fitted to a 4-parameter Hill equation using Graphpad Prism.
Consider `CC(N)[C@H](O)c1ccc(O)c(O)c1` (stereo partly drawn), for which the Potency result is “inactive”.
Under `O=[N+]([O-])c1ccc2nc(N3CCNCC3)ccc2c1` stands “inactive”.
With `NCC(O)c1cc(O)c(O)cc1F` (stereo not drawn), the Potency entry is “inactive”.
As for `O=S1(=O)N(CCN2CC=C(c3c[nH]c4cc(F)ccc34)CC2)c2cccc3c2N1CCC3`, the entry is “inactive”; as for `O=C1CC[C@@]2(O)C3Cc4ccc(O)c5c4C2(CCN3CC2CC2)[C@H]1O5` (stereo partly drawn), “inactive”; as for `CN(N=O)c1cc(O)ccc1O`, “inactive”.
For the molecule `O=[N+]([O-])c1cc(O)c(O)c([N+](=O)[O-])c1`, the Potency result was “inactive”.
On to `CCn1cnc2c(Nc3cccc(Cl)c3)nc(N[C@@H]3CCCC[C@@H]3N)nc21`, for which the Potency was 11.2 µM (active).
With `O=[N+]([O-])/C=C/c1ccc2c(c1)OCO2`, the Potency entry is “inactive”.
As for `NC(N)=Nc1ccc2[nH]c3c(c2c1)C[C@@]1(O)[C@H]2Cc4ccc(O)c5c4[C@@]1(CCN2CC1CC1)[C@H]3O5`, the figure is 25.1 µM (active); as for `COc1ccc2c(c[n+](C)c3c4cc5c(cc4ccc23)OCO5)c1OC`, “inactive”; as for `NC(Cc1cc(O)c(O)cc1O)C(=O)O` (stereo not drawn), 15.8 µM (active).
Turning to `CNCCc1c[nH]c2ccc(O)cc12`, the Potency result is “inactive”.
Under `c1ccc(CCCN2CCN(CCOC(c3ccccc3)c3ccccc3)CC2)cc1` stands “inactive”; under `NC(=O)CI`, 8.91 µM (active); under `Clc1ccc(N2CC3CCC(C2)N3)nn1`, “inactive”.
For the molecule `N#C/C(=C/c1ccc(O)c(O)c1)C(N)=S`, the Potency result was “inactive”.
Take `N#CC(C#N)=Cc1ccc(O)c(O)c1`: the Potency entry was “inactive”.
For the molecule `CC(=O)c1c(O)c(C)c(O)c(Cc2c(O)c3c(c(C(=O)/C=C/c4ccccc4)c2O)OC(C)(C)C=C3)c1O`, the Potency entry was “inactive”.
As for `CC(N)Cc1c[nH]c2ccc(O)cc12` (stereo not drawn), the entry is “inactive”; as for `CC(C)=CCOc1c2occc2cc2ccc(=O)oc12`, “inactive”.
Regarding `CCCN(CCC)[C@H]1CCc2c(F)ccc(O)c2C1`, the Potency result was “inactive”.
As to `COC[C@H]1OC(=O)c2coc3c2[C@@]1(C)C1=C(C3=O)C2CCC(=O)[C@@]2(C)C[C@H]1OC(C)=O` (stereo partly drawn), the Potency result was “inactive”.

These data come from PubChem BioAssay AID1347147 (National Center for Advancing Translational Sciences (NCATS), 2019).
